# Source: PubChem BioAssay (The Scripps Research Institute Molecular Screening Center)
# Rows were chosen to be rich in hits. Some 2.3% of all compounds tested hit in one or more screens of this group.
# M1 PAM parental: nonselective activator or artifact in parental CHO-K1 calcium assay; 360,000 tested, 0.02% active; ATP EC20, Fluo-8 calcium fluorescence; 0% at ATP EC20, 100% at ATP max; activation, % at 3 µM; AID 602247;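 active = activation above the run cutoff, the mean activation of all test compounds plus 3 SD, cut at about 40% in these data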;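 also: peak over basal fluorescence ratio in a 140 s read after ATP addition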
# M1 antag: blocks human M1 muscarinic receptor. AID 588852. CHO-K1 hM1, Fluo-8 calcium fluorescence, ACh EC80 antagonist. P11229. 360,000 tested, 1.3% active. inhibition, % at 3 µM;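 active = percent inhibition above its own plate's cutoff, namely the mean of that plate's compound wells plus 3 SD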;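 also: peak over basal fluorescence ratio during 140 s after agonist addition; 0% = ACh EC80 plus DMSO and 100% = DMSO alone without agonist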
# Target sequence (P11229 whole entry, looked up): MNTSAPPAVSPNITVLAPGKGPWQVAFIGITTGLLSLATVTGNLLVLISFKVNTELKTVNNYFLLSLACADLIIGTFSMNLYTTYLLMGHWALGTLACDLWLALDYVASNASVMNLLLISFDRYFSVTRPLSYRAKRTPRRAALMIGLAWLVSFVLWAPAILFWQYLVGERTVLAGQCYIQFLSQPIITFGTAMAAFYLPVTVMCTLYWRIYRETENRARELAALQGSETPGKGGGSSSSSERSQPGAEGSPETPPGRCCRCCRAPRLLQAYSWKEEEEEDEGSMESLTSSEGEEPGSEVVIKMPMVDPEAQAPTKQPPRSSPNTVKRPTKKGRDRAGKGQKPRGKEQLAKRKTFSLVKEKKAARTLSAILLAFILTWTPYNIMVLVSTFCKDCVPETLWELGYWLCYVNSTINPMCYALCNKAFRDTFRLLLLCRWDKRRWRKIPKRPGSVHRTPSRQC
# CHO-K1 Ca ag: nonselective activator or artifact in parental CHO-K1 cells; 360,000 tested, 0.48% active; Fluo-8 calcium fluorescence; scaled to maximal ATP response, vehicle zero; activation, % at 3 µM; AID 602248; in the data active = activation above about 15%;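 also: untransfected CHO-K1 host cells lacking M1 receptor as counterscreen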
# CHRM1 agonist: activates human CHRM1 receptor; P11229; CHO-K1 hM1, Fluo-8 calcium fluorescence, agonist mode; 0% DMSO, 100% acetylcholine EC100; activation, % at 3 µM; 360,000 tested, 0.33% active;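 active = activation above the run's mean compound activation plus 3 SD, cut at about 16% in these data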;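 also: peak over basal fluorescence ratio within a 140 s kinetic read after compound addition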
# M1 PAM: positive allosteric modulators of human M1 muscarinic receptor; 360,000 tested, 0.088% active; CHO-K1 hM1, Fluo-8 calcium fluorescence, ACh EC20; 0% = ACh EC20, 100% = maximal ACh; activation, % at 3 µM; in the data active = activation above about 19%, passing the limit was not always enough
# CHO-K1 Ca antag: counter-screen for M1 antagonists: effect in parental CHO-K1 cells; 360,000 tested, 0.6% active; AID 602250; inhibition, % at 3 µM; ATP-induced calcium, Fluo-8 fluorescence;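 active = inhibition above a per-plate cutoff, the plate's mean sample inhibition plus 3 SD, cut at about 24% in these data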;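 also: 0% = DMSO plus EC80 ATP and 100% = DMSO alone without ATP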
# * marks the source's active call; other numbers are inactive results; / = no result given.
SMILES,M1 PAM parental,M1 antag,CHO-K1 Ca ag,CHRM1 agonist,M1 PAM,CHO-K1 Ca antag
CN(Cc1ccccc1)C(=O)c1nc2ccccn2c1CN1CCC(N2CCOCC2)CC1,1,-14,1,-4,-1,-4
Cc1cc(C)c(C)c(S(=O)(=O)NCc2cccnc2)c1C,12,-4,4,0,6,-33
COc1ccc(NC(=O)COc2ccccc2C(=O)NCC(c2ccccc2)N(C)C)cc1Cl (stereo not drawn),-7,73*,3,-8,-31,-3
CC1(Oc2cccc(C#N)c2)CCN(Cc2ccccc2OC(F)F)C1 (stereo not drawn),0,2,0,-7,-7,6
O=C(CN1CCN(c2ccc([N+](=O)[O-])cc2)CC1)c1ccccc1,13,40*,2,-8,-26,3
COc1cnn(-c2ccc(C)cc2)c(=O)c1Br,17,0,0,-6,3,-19
Cn1cc2cc([N+](=O)[O-])ccc2n1,10,4,0,23*,1,0
O=C(c1ccc2c(c1)OCO2)C1CCCN(Cc2cccn2-c2cccnc2)C1 (stereo not drawn),5,10,3,-5,-8,-12
Cc1csc(=O)n1CCC(=O)OCC(=O)c1ccc(Br)cc1,-12,-9,0,-3,4,11
CCCC(=O)Nc1ccc(C(=O)N2CCCC2)cc1,-5,-6,0,-1,9,24*
CCC1(c2ccc(OC)cc2)NC(=O)N(CC(=O)N2CCc3ccccc32)C1=O (stereo not drawn),23,7,11,29*,-3,6
CC(C)(C)C1CCC(CN2C(Nc3ccccc3)=NC[C@@H]2Cc2ccccc2)CC1 (stereo partly drawn),20,65*,17*,-2,-28,5
Nc1c(S(=O)(=O)c2ccccc2)c2nc3ccccc3nc2n1/N=C/c1ccco1,-6,16,0,-2,-9,26*
CC(CCCN1CCCC1)Nc1ccnc2cc(Cl)ccc12 (stereo not drawn),-1,58*,2,-9,-31,-3
CCC1CCCCN1CCCNC(=O)CNC(=O)c1nn(-c2ccc(OC)c(Cl)c2)c(=O)c2ccccc12 (stereo not drawn),15,49*,0,-13,-30,-2
CC(C)CSC1=NSC2=NC(=O)/C(=C\c3coc4ccccc4c3=O)C(=N)N12,-5,60*,107*,143*,-32,60*
COCCNC(=O)C1CCCN(S(=O)(=O)c2c(C)noc2/C=C/c2cccs2)C1 (stereo not drawn),0,-7,3,0,5,-13
COc1cccc(-c2cnc(NCc3cc(Cl)ccc3O)n2C)c1,-3,32*,1,-6,-27,8
Cc1cc(NC(=O)Nc2ccc(Cl)c(Cl)c2)no1,-14,9,7,3,-1,13
Cc1cc(OC(C)C(=O)NCCc2c[nH]c3ccccc23)c2c(C)cc(=O)oc2c1 (stereo not drawn),6,-5,3,-4,-5,-5
CCOC(=O)c1c(C)n(C)c2ccc(OCC(O)CNCCc3ccccc3)cc12 (stereo not drawn),4,-8,12,-8,6,31*
COc1ccc(C(c2nnnn2C2CCCCC2)N2CCN(C/C=C/c3ccccc3)CC2)cc1 (stereo not drawn),-10,87*,0,-7,-26,-2
CC(C)(C)c1cc(NC(=O)Nc2ccc(Br)cc2Cl)no1,9,28*,0,-6,-16,-15
c1ccc(C[C@H]2CNCCN2CC2(c3ccccc3)CC2)cc1,-13,6,0,-4,1,-8
CN(C)CCCNC(=O)N1c2ccccc2Sc2ccccc21,12,100*,0,-11,-28,-8
SMILES,M1 PAM parental,M1 antag,CHO-K1 Ca ag,CHRM1 agonist,M1 PAM,CHO-K1 Ca antag
CC(C)(O)C#Cc1ccc([C@@H]2C[C@H]3CN(c4ccccc4)C(=O)[C@]34CCCN24)s1,11,42*,0,-10,-26,-8
S=C1CCC(c2ccc(Br)cc2)=NN1c1ccccc1,4,-13,1,-5,3,1
Cc1ccc(C)c(CN2C(=O)CSc3ccc(C(=O)NCCN4CCOCC4)cc32)c1,12,-5,1,-10,0,-12
CN(C)c1ccc(-c2cccc3nccn23)cc1,16,-9,1,-8,1,-9
C/C(=N\OCc1ccc(C#N)cc1)c1ccc(S(=O)(=O)N(C)C)cc1,-7,28,15*,-3,-18,9
CC(C)N(C)CCOC(=O)C1COc2ccccc2O1 (stereo not drawn),17,-11,1,1,17,-10
COc1cccc(CN2CCCC(C(=O)c3ccc4c(c3)OCO4)C2)c1OC (stereo not drawn),16,57*,1,-11,-26,-13
O=c1[nH]c2ccc(NCc3ccccc3OCc3ccc(Cl)cc3)cc2[nH]1,8,20,9,-2,-4,9
CC1(C)Cc2c(sc3nc[nH]c(=O)c23)CO1,-19,7,0,-3,-9,26*
O=C(Nc1ccc(Cl)cc1)c1ccc(OCC2CCCO2)cc1 (stereo not drawn),2,10,26*,-3,-1,9
CCCCCNCC(=O)Nc1cccc(C(=O)Nc2cccc(C(F)(F)F)c2)c1,-8,14,24*,9,3,7
COC(=O)C1CCN(C(=O)COC(=O)CSc2ccc(C(N)=O)cc2[N+](=O)[O-])CC1,7,-17,0,-1,5,-6
O=C(Nc1nnc([C@@H]2C[C@H](O)[C@@H](CO)O2)s1)c1cccc(Oc2ccccc2)c1,-3,-11,0,-1,8,-3
Clc1ccc(C(CCN2CCCC2)Cc2ccccc2)cc1 (stereo not drawn),4,84*,2,-11,-35,-7
O=C(C1CCN(c2nnc(-n3cccc3)s2)CC1)N1CCN(c2cccc(C(F)(F)F)c2)CC1,1,40*,1,-3,-22,4
CC1(c2ccccc2Cl)NC(=O)N(CC(=O)Nc2ccc3c(c2)OCO3)C1=O (stereo not drawn),8,-12,0,-2,12,6
CC1CCN(c2c(NCC3CCC(C(=O)N4CCCCC4)CC3)c(=O)c2=O)CC1 (stereo not drawn),-7,21,0,-2,-8,28*
Cc1ccccc1S(=O)(=O)N1C[C@H]2[C@H]3C(=O)N(c4ccccc4)C(=O)[C@H]3CC(=O)[C@H]2[C@@H]1c1ccc(Cl)cc1,10,1,1,-3,5,13
COc1cc(-c2nc(-c3ccc4c(c3)-c3ccccc3S4(=O)=O)c(-c3ccccc3)[nH]2)cc(OC)c1OC,-1,22,2,-2,-5,16
COCCN(Cc1ccc(OC)cc1)c1c(C)nc2ccc(C(=O)Nc3ccc(NC(C)=O)cc3)cn12,13,-11,1,-5,5,-10
Cc1c(C(=O)N2CCN(c3ccc(F)cc3)CC2)sc2ncnc(N3CCN(c4ccccn4)CC3)c12,2,32*,9,-7,-20,8
CCOc1ccc2c(c1)sc(N)[n+]2Cc1cc(C)cc2cccnc12,3,70*,6,-7,-24,1
